Compound activity: PubChem, National Center for Advancing Translational Sciences (NCATS)
The list is not random: actives were taken first. Their share in the collection is about 9.3%.
VACV Venus inh: inhibitors of vaccinia virus (Venus reporter). Potency, µM (doses to about 36.5 µM), usual class: inhibitors. Vaccinia virus Venus reporter expression, fluorescence. AID 720580. 330,000 tested, 0.46% active; calls by dose curve; tested in A549 cells; also: nearly all actives have a fitted effect of over 30% in size
HCV inh: inhibitors of hepatitis C virus infection. 340,000 tested, 3.4% active. AID 651820. Potency, µM (series often up to 41.8 µM), most hits filed as inhibitors. Huh7.5.1 HCVcc-Cre infection, luciferase reporter, 44 h
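HCVcc-Cre virus at an moi near 0.5 was added right after compound to cells cultured 4 h from seeding (1,000 cells/well). Luciferase activity was determined 44 h later, 15 min after substrate addition at RT.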
VACV mCherry inh: inhibitors of vaccinia virus infection (mCherry reporter signal) | Potency, µM (highest dose often 36.5 µM), hits mostly inhibitors | 310,000 tested, 0.63% active | Vaccinia virus mCherry reporter infection, fluorescence; calls by dose curve; tested in A549 cells; also: nearly all actives have a fitted effect of over 35% in size
HCMV inh: blocks human cytomegalovirus replication. HFF cells, HCMV-luciferase reporter, 72 h; stronger effect = lower value. activity change, negative = inhibition, % at 57.5 µM. 410,000 tested, 4.5% active. AID 1259415; in the data active = activity change below about -60%; inconclusive = no clear call, values can overlap the other calls; inactive = above about -39%
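Compounds were evaluated in HFFs infected with an HCMV luciferase reporter virus (MOI 1 PFU/cell). Luciferase in lysates collected 72 h post infection served as the replication measure.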
FMDV inh: foot and mouth disease virus antiviral activity. FMDV antiviral cell-based qHTS. AID 1159524. 410,000 tested, 1.2% active. Potency, µM (series often up to 57.9 µM), actives largely listed as inhibitors; calls by dose curve; tested in HEK293T cells; also: read-out not given here; nearly all actives have a fitted effect of over 45% in size
Sm TGR block: inhibitors of Schistosoma mansoni thioredoxin glutathione reductase; Q962Y6; purified TGR, DTNB reduction, TNB absorbance 405 nm; Potency, µM (titrated, usually from 114 µM), hits mostly inhibitors; 360,000 tested, 3% active; AID 485364; also: nearly all actives have a fitted effect of over 60% in size
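TGR 20 nM + NADPH 100 uM (dispensed conc.), cpd preinc 15 min RT; start with NADPH (500 uM addition) then DTNB (15 mM addition). Kinetic TNB absorbance, 405 nm filter. Four-parameter Hill fit across titration.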
Of the large screens only hits and unclear results are named; the others gave an inactive call. Unless noted, calls follow the shape of the dose curve; as a rule, active = well fitted curve in the direction sought with a large enough effect; inconclusive = small, poorly fitted or top-dose-only effect, or another doubt; inactive = no such curve, though single readings can be large; an effect the other way counts as inactive or inconclusive.

Nc1c(S(=O)(=O)c2cccs2)c2nc3ccccc3nc2n1Cc1ccccc1	none (no result: VACV Venus inh, VACV mCherry inh, HCMV inh)
O=C(Nc1cccs1)Nc1c(F)c(F)cc(F)c1F	none
COc1ccc(CCN(C(=O)Cn2nnc3ccccc32)C(C(=O)NCC2CCCO2)c2ccncc2)cc1OC (stereo not given)	none
COC(=O)C(c1ccccc1)(c1cn(C)c2cc(Br)ccc12)C(Nc1ccccc1)c1ccccc1 (stereo not given)	none (no result: VACV Venus inh, HCV inh, VACV mCherry inh, FMDV inh, Sm TGR block)
COc1ccc(CNC(=O)C2CCCN(S(=O)(=O)N3CCC(C)CC3)C2)c(OC)c1 (stereo not given)	HCMV inh active
O=C(c1cccc([N+](=O)[O-])c1)N1c2nc(-c3ccco3)nn2C2(CCCCC2)[C@@H]2CCCC[C@@H]21	HCMV inh -77, Sm TGR block inconclusive (no result: HCV inh)
CCC(=O)N1CCN(c2nc3ccccc3s2)CC1	VACV Venus inh inconclusive, HCV inh inconclusive (no result: VACV mCherry inh)
O=C(COC(=O)/C=C/c1ccccc1F)Nc1nnc(-c2ccccc2)o1	none
Cc1cccc(Nc2nc(NCc3ccco3)c3ccccc3n2)c1	VACV Venus inh 13µM, HCV inh 6.3µM, VACV mCherry inh inconclusive, HCMV inh -95, FMDV inh 28µM
S=C1SCN(Cc2ccccc2)CN1Cc1ccccc1	none (no result: VACV Venus inh, VACV mCherry inh)
Nc1ncc(-c2ccc([N+](=O)[O-])cc2)cn1	HCMV inh -95
O=C1CC(N2CCCCCC2)C(=O)N1c1ccc2c(c1)OCO2 (stereo not given)	Sm TGR block 7.9µM (no result: FMDV inh)
Cc1cc(C(=O)CN2C(=O)C(=O)N(Cc3ccccc3)C2=O)c(C)n1CC1COc2ccccc2O1 (stereo not given)	HCV inh 11µM, VACV mCherry inh inconclusive
CCCN(C(=O)C(C)Oc1cccc(Cl)c1)c1c(N)n(Cc2ccccc2)c(=O)[nH]c1=O (stereo not given)	none
COc1ccccc1N1CCN(S(=O)(=O)CCNC(=O)C23CC4CC(CC(C4)C2)C3)CC1	HCV inh inconclusive, FMDV inh 14µM (no result: VACV Venus inh, VACV mCherry inh)
COC(=O)c1ccc(Oc2nc(Nc3ccc(C)c(C)c3)nc(N(C)C)n2)cc1	HCV inh 8.9µM, FMDV inh inconclusive (no result: VACV Venus inh, VACV mCherry inh)
CCCC(=O)Nc1ccc2c(c1)c1ccccc1n2CC	VACV Venus inh inconclusive, HCV inh inconclusive, HCMV inh inconclusive
O=C(NC(=S)Nc1cccc(NC(=S)NC(=O)c2ccco2)n1)c1ccco1	HCV inh inconclusive, HCMV inh -116 (no result: Sm TGR block)
CCOC(=O)/C=C1/SCC(=O)N1CCOc1cccc(Br)c1	HCV inh inconclusive (no result: Sm TGR block)
CN(C)CC/C=C1\c2cc(Cl)ccc2Sc2cc(F)c(F)cc21	HCV inh 11µM, HCMV inh inconclusive, FMDV inh inconclusive (no result: VACV Venus inh, VACV mCherry inh, Sm TGR block)
C#CCOCCOCCOCCNc1nc(N2CCN(C(=O)C([C@@H](C)CC)n3cc(C(N)CC(C)C)nn3)CC2)nc(N2CCN(C(=O)[C@H](CCC(=O)O)n3cc(C(N)[C@H](C)CC)nn3)CC2)n1 (stereo not given in full)	none
CC(=O)C1CC[C@H]2C3CC[C@@H]4CC(O)CC[C@@]4(C)C3CC[C@]12C (stereo not given in full)	none (no result: HCV inh, HCMV inh, Sm TGR block)
N#Cc1cc2c([nH]c1=S)CCCC2	none
COc1ccc(COC(=O)C2=C(C)NC(=O)NC2c2cccc(Br)c2)cc1 (stereo not given)	HCV inh 10µM, FMDV inh inconclusive (no result: VACV Venus inh, VACV mCherry inh)
COc1ccccc1NC(=O)Cn1c(O)c(N=NC(=O)c2ccccc2O)c2ccccc21	HCMV inh -107, FMDV inh inconclusive (no result: VACV Venus inh, VACV mCherry inh)
NNC(=O)/C(=N/Nc1ccccc1)S(=O)(=O)c1ccc(Cl)cc1	HCV inh 10µM, VACV mCherry inh inconclusive
COc1ccc(N(C(=O)c2cc3ccccc3oc2=O)C2C=CS(=O)(=O)C2)c(OC)c1 (stereo not given)	HCMV inh -61
COc1cc(NC(=O)c2cccs2)c(C(=O)OCC(=O)c2cc(C)n(-c3ccccc3)c2C)cc1OC	FMDV inh 4µM
Cc1nn(Cc2ccccc2)c(Cl)c1C(=O)OCc1nnc(-c2ccc(Cl)cc2)o1	none (no result: VACV mCherry inh)
CC1(Cc2ccc3ccccc3n2)C(=O)Nc2ccc(OC(F)(F)F)cc21 (stereo not given)	HCMV inh -98 (no result: HCV inh, Sm TGR block)
Cc1ccc(Cl)cc1N1CCN(C(=O)CSc2nnc3n2C(C)(C)Cc2ccccc2-3)CC1	HCV inh inconclusive, FMDV inh 13µM (no result: VACV Venus inh, VACV mCherry inh)
O=C(N/N=C/c1ccc(OC(F)F)cc1)C1=COCCO1	none
CCN(CC)CCN1C(=O)C(=O)/C(=C(/O)c2ccc(Cl)cc2)C1c1ccncc1 (stereo not given)	none
CC(=O)Nc1ccc(CN2CCc3c([nH]c4ccccc34)C2C(C)(C)C)cc1 (stereo not given)	Sm TGR block 50µM (no result: VACV Venus inh, VACV mCherry inh)
O=S(=O)(NC(=NCCc1ccc(Cl)cc1)c1ccccc1Cl)c1cccs1	HCV inh inconclusive
COC(=O)CC(=O)CSc1nc2cc(C(=O)NC(C)C)ccc2c(=O)n1CCc1ccccc1	none (no result: HCV inh)
CC(=O)Nc1cc(-c2cccc(C(=O)NCCN(C)C)c2)cn2c(-c3ccccc3)cnc12	VACV Venus inh inconclusive, VACV mCherry inh inconclusive (no result: HCV inh, Sm TGR block)
CC(=O)OC1CCC23C(=O)OC45CCC(C6=CC(=O)OC6)C4(C)CCC2C5CCC3(O)C1 (stereo not given)	VACV Venus inh 1.26µM, VACV mCherry inh 1.78µM (no result: HCV inh, HCMV inh, Sm TGR block)
COc1cc2c(cc1OC)C(COc1ccccc1OC)N(C(=O)c1ccccc1OC)CC2 (stereo not given)	HCMV inh -106 (no result: HCV inh)
CN(c1ccccc1)S(=O)(=O)c1cccc(NC(=O)CCNC(=O)c2ccc([N+](=O)[O-])cc2)c1	HCV inh 11µM, FMDV inh 40µM (no result: Sm TGR block)
OCCC1CN(C/C=C/c2ccco2)CCN1Cc1ccccc1 (stereo not given)	Sm TGR block 20µM
CCCCNc1c(-c2ccc(Sc3ccc(OC)cc3)cc2)nc2cc(C)ccn12	VACV Venus inh inconclusive, HCV inh 10µM, VACV mCherry inh inconclusive, FMDV inh inconclusive (no result: Sm TGR block)
O=C(CC1SC(=O)N(c2ccccc2)C1=O)Nc1ccc(Cl)cc1 (stereo not given)	Sm TGR block 4µM
Cc1[nH]c2ccccc2c1C(=O)CN1C(=O)NC(C)(c2ccc(Cl)cc2Cl)C1=O (stereo not given)	VACV Venus inh inconclusive, HCV inh inconclusive, VACV mCherry inh inconclusive
O=C(CN1CCCc2ccccc21)N/N=C/c1c(O)ccc2ccccc12	VACV Venus inh inconclusive, HCV inh 10µM, VACV mCherry inh 11µM, HCMV inh -98, FMDV inh inconclusive
COc1cc2c(cc1OC)C(=O)C(Br)CC2 (stereo not given)	FMDV inh inconclusive (no result: HCV inh, HCMV inh, Sm TGR block)
